MRP-1 activ: H69AR viability gain despite doxorubicin, primary screen, MRP-1 activator project, H69AR cells, CellTiter-Glo; viability rescue; viability increase, % at 10 µM; actives 0.61% (n = 140,000); AID 799, 2007;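 active = viability gain under doxorubicin at or above a set limit, the compound median plus 3 SD, cut at about 4.7% in these data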;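 also: MRP-1 overexpressing cells given doxorubicin 25 µM after compound pretreatment; 18-22 h compound pretreatment then 72 h with doxorubicin before readout; 0% = doxorubicin-only wells and 100% = vehicle-treated cells without doxorubicin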
SDO1 yeast rescue: growth rescue of sdo1-depleted yeast, primary screen, S. cerevisiae, bone marrow failure model; z-score at 10 µM; actives 0.21% (n = 140,000); S. cerevisiae sdo1-depleted JHY4D growth rescue, OD600 30 h; stronger effect = higher value; pdr5 snq2 efflux-pump mutant strain;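 active = z-score above 3 at both the 24 hr and the 30 hr optical density reads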;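 also: z-score against mean and SD of all compound wells on the same plate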
NFkB transloc pot: enhancers of NFkB p65 translocation in HUVEC – imaging, IL-1B stimulus, high-content imaging, primary screen; activation, % at 2 µM; actives 0.3% (n = 94,000); HUVEC IL-1B NFkB p65 nuclear translocation imaging;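 active = activation above 40%, about the mean plus 3 SD, also judged a hit on visual image review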;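 also: percent activation is computed from the nuclear over cytoplasmic p65 intensity ratio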
MRP reversal: reversal of MRP1-mediated doxorubicin resistance, primary screen, H69AR cells, doxorubicin co-treatment; H69AR cells + 2 uM doxorubicin, CellTiter-Glo, 72 h; actives 0.04% (n = 85,000); AID 602, 2007; differential viability (reversal), % at 10 µM;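 active = viability drop by adding the cancer drug above about 55%, with treated viability meeting a 40% cutoff, limit read from the data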;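 also: viability without doxorubicin minus viability with 2 µM doxorubicin for each compound; larger differential means the compound sensitizes cells more to doxorubicin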
HUVEC tox IL1B: cytotoxicity in IL-1B stimulated HUVEC, primary screen, cytotoxicity control for IL-1B NFkB translocation project, imaging, Hoechst nuclear count, IL-1B stimulus; HUVEC cell count loss; cell count reduction, % at 2 µM; actives 0.41% (n = 94,000);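 active = cell count reduction more than 3 SD above the screen-wide mean, cut at about 70% in these data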;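 also: normalized per plate to untreated control cells as the no-loss baseline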
IL1B NFkB inh: inhibitors of IL-1B driven NFkB p65 nuclear import, primary screen, imaging, HUVEC, IL-1B stimulus, high-content imaging | actives 0.43% (n = 94,000) | HUVEC IL-1B NFkB p65 nuclear translocation imaging | inhibition, % at 2 µM;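 active = inhibition above about 30% together with a positive call from visual inspection of the well image, limit read from the data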;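 also: nuclear over cytoplasmic p65 intensity ratio measured by imaging; 0% = IL-1B stimulated DMSO wells and 100% = unstimulated DMSO wells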
SDO1 rescue DR: SDO1-depleted yeast growth rescue, concentration-response, diseases of bone marrow failure, JHY4D, OD600; shares compounds with SDO1 yeast rescue; S. cerevisiae JHY4D (SDO1-depleted) growth rescue, 30 h; stronger effect = higher value; efflux-deficient strain, SNQ2 and PDR5 mutated; OD recovery (concentration not given with the values); actives 44% (n = 440); AID 949, 2007;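 active = yeast growth recovered at 30 hours, either rising with dose fitted slope above 0.001 or with average optical density gain above 0.07, some results past the limit were not filed as active; inactive = growth falling with dose or no effect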;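 also: gain in OD600 from 0 h to 30 h averaged across all seven doses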
Starred values were filed as active, the others as inactive; nt = no result given; ! = a repeat was not active. Sampled rows, rich in hits. Any-hit rate of the full collection: about 1.4%.

SMILES | MRP-1 activ | SDO1 yeast rescue | NFkB transloc pot | MRP reversal | HUVEC tox IL1B | IL1B NFkB inh | SDO1 rescue DR
COc1ccc(CCNC(=O)c2cc(-c3ccc(C)c(C)c3O)n[nH]2)cc1OC | -1 | 2.3 | 17 | -5 | -4 | -17 | 0.053
COc1cccc(NC(=O)Nc2ccc3c(c2)nnn3C)c1 | 0 | 0.2 | 1 | 0 | -6 | -1 | 0.079*
Cc1nnc(NC(=O)C2COc3ccccc3O2)s1 (stereo not given) | 2 | 0.58 | nt | 6 | nt | nt | nt
COc1ccc(C(=O)N2CCN=C2SCc2cccnc2)cc1OC | -1 | 2 | 17 | 6 | 6 | -17 | 0.042
COC(=O)Nc1nnc(CCc2ccccc2)s1 | -1 | 1.6 | 15 | 1 | 3 | -15 | nt
O=C(CSc1nnc(-c2ccccc2)n1Cc1ccco1)Nc1ccc2c(c1)OCCO2 | -3 | -0.34 | 5 | -7 | 1 | -5 | nt
COc1ccc(Br)cc1C(=O)Nc1cccc(NC(=O)c2ccco2)c1 | -3 | -1.2 | -11 | -7 | -1 | 11 | nt
CCCCc1nc(N2CCOCC2)c(C#N)c2c1COC(C)(C)C2 | 1 | -0.62 | -6 | nt | -19 | 6 | nt
CCOC(=O)C1=C(C)Nc2sc(C(=O)c3ccc(F)cc3)c(N)c2C1c1ccc(C(=O)OC)cc1 (stereo not given) | 1 | -0.03 | nt | nt | nt | nt | nt
CC(C)OC(=O)CSc1nnc(-c2ccccc2)n1N | 0 | 6.7* | -5 | 9 | -13 | 5 | 0.044
COc1ccc(NS(=O)(=O)c2cccc(NC(=O)CCS(=O)(=O)c3ccccc3)c2)cc1 | -1 | 0.89 | nt | nt | nt | nt | nt
O=C(NC(=S)Nc1nc(-c2ccccc2)cs1)c1cccs1 | -1 | -0.81 | nt | nt | nt | nt | nt
COc1ccc(-c2noc(CCC(=O)N(C)c3cccc(C)c3)n2)cc1 | 3 | 4.3* | 2 | 9 | -52 | -2 | 0.045
CCCCn1c(C)nc2c(=O)n(C)c(=O)[nH]c21 | -1 | 2.4 | -2 | -5 | -106 | 2 | 0.074*
Cc1ccc(C2/C(=C(\O)c3ccc4c(c3)OCCO4)C(=O)C(=O)N2CCCN(C)C)o1 (stereo not given) | -3 | 6.9* | -6 | -3 | -12 | 6 | 0.097*
Cc1ccc(NC(=O)c2cc(N3C(=O)C=CC3=O)ccc2N2CCOCC2)cc1Cl | 0 | -2.3 | nt | nt | nt | nt | nt
NC(=O)CC[C@@H]1NC(=O)[C@@H]2CCCN2C(=O)c2cc([N+](=O)[O-])cc(I)c2NCCC[C@@H](C(N)=O)NC1=O | -1 | 1.8 | nt | nt | nt | nt | nt
C/C(CCc1ccccc1)=N\NC(=O)CC(=O)NCCc1ccccc1 | 0 | -0.1 | nt | nt | nt | nt | nt
Cn1c(=O)c2c(ncn2CC(=O)N2CCN(c3cccc(Cl)c3)CC2)n(C)c1=O | -3 | 14* | -3 | 21 | 12 | 3 | 0.049
Cc1ccc(C)n1CCN1CCN(C(=O)c2ccco2)CC1 | -5 | 3*! | 0 | 2 | -2 | 0 | 0.052
C=CCOC(=O)/C(=C\c1cccc2ccccc12)NC(=O)c1ccccc1 | -3 | -1.2 | 38 | nt | -10 | -38 | nt
CC1=C(C(=O)OCC(C)C)C(c2cccc(F)c2)N2C(=O)C(C)SC2=N1 (stereo not given) | 1 | -0.8 | 8 | -6 | 36 | -6 | nt
Cc1ccc(/C=N/NC(=S)N2CCOCC2)cc1 | 4 | 0.6 | nt | nt | nt | nt | nt
N=c1c2c3c(sc2ncn1CCN1CCOCC1)CCCCC3 | -4 | 11* | -9 | -12 | 9 | 9 | 0.042
COc1cc(/C=N/NC(=S)N/N=C/c2cc(OC)c(OC)c(OC)c2)cc(OC)c1OC | -3 | 3* | nt | nt | nt | nt | 0.03
SMILES | MRP-1 activ | SDO1 yeast rescue | NFkB transloc pot | MRP reversal | HUVEC tox IL1B | IL1B NFkB inh | SDO1 rescue DR
C=CCNC(=S)NNC(=O)c1ccc(OCC(C)C)cc1 | 0 | 6.2* | -7 | 15 | 7 | 7 | 0.094*
CC1(C)Cc2cccc(OCC(=O)Nc3cccnc3Cl)c2O1 | -1 | 0.22 | 3 | 4 | -134 | -3 | nt
COc1cc(/C=N/Nc2ncnc3sc4c(c23)CCC4)ccc1O | 2 | -0.91 | nt | nt | nt | nt | nt
COC(=O)c1ccc(C2c3c(oc4ccc(F)cc4c3=O)C(=O)N2CCO)cc1 (stereo not given) | 1 | 1.9 | nt | 9 | nt | nt | 0.061
CCCCC1CC(CSc2ncn[nH]2)OC1=O (stereo not given) | 1 | -0.74 | 27 | 3 | -23 | -27 | nt
COc1ccc2c(c1)sc(N)[n+]2Cc1cc(C)cc2cccnc12 | -6 | 9.7* | nt | nt | nt | nt | 0.065
COc1cccc(NC(=O)CSc2nc3ccccc3cc2Cc2ccccc2)c1 | 1 | 0.75 | -4 | nt | 9 | 4 | nt
CC1=C/C(=N\Nc2ccccc2[N+](=O)[O-])CC(C)(C)C1 | -2 | -0.58 | nt | nt | nt | nt | nt
CCC(O)CNC(=O)NC(=C(Cl)Cl)c1ccc(C)c(F)c1 (stereo not given) | -4 | 0.36 | nt | nt | nt | nt | nt
COc1ccccc1Cc1nc2ccccc2n1S(=O)(=O)c1ccc(Cl)cc1 | -2 | -0.7 | nt | nt | nt | nt | nt
N#C/C(=C\Nc1ccccc1O)c1nc2ccccc2o1 | -5 | -1.5 | nt | nt | nt | nt | nt
CCN(CC)S(=O)(=O)c1ccc(-c2nnc(SCC(=O)Nc3nc(C)cs3)o2)cc1 | -6 | 2.2 | 2 | 13 | -3 | -2 | 0.054
COCCCn1c(SCC(=O)N2CC(=O)Nc3ccccc32)nnc1-c1ccoc1C | -1 | 11* | -8 | 4 | 4 | 8 | 0.084*
O=C(CCC(=O)Nc1ccccc1Cl)N/N=C1\CCCc2ccccc21 | -3 | 13* | nt | nt | nt | nt | 0.083*
CCCC(=O)NC(=S)Nc1ccccc1C(=O)OC | -3 | 0.52 | 1 | nt | -3 | -1 | nt
CC(OC(=O)c1c2c(nc3ccccc13)/C(=C\c1ccc3c(c1)OCO3)CCC2)C(=O)Nc1ccc(S(N)(=O)=O)cc1 (stereo not given) | -6 | 1.5 | nt | nt | nt | nt | 0.085*
CCC(=O)OCCn1c(=O)c2cc3c(=O)n(CCOC(=O)CC)c(=O)c3cc2c1=O | 0 | 2.6 | -2 | 6 | -12 | 2 | 0.083*

Compound activity: PubChem, several laboratories
